About 83,000 compounds went through this panel and 20% of them were active in at least one assay; those are over-represented in the sample as a whole.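 For each line, cells grew in 96-well plates with the test compound present at a single concentration for 48 hours.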 A number with no mark means an inactive call. Active and inactive are the calls of the source. The calls were made as follows: active = growth percent below 10; inactive = the rest.
Experiments:
Assay in all cases: NCI-60 one-dose screen, 48 h (100 = growth as untreated, 0 = no growth, -100 = all killed)
Conditions in all cases: 10 µM
NCI-H23 lung = tested on: NCI-H23 lung
NCI-H226 lung = tested on: NCI-H226 lung
NCI-H322M lung = tested on: NCI-H322M lung
HOP-62 NSCLC = tested on: HOP-62 NSCLC
NCI-H460 lung = tested on: NCI-H460 lung
HOP-92 NSCLC = tested on: HOP-92 NSCLC
NCI-H522 lung = tested on: NCI-H522 lung
A549/ATCC NSCLC = tested on: A549/ATCC NSCLC
786-0 renal = tested on: 786-0 renal
COLO 205 colon = tested on: COLO 205 colon
DU-145 prostate = tested on: DU-145 prostate
K-562 leukemia = tested on: K-562 leukemia
MALME-3M melanoma = tested on: MALME-3M melanoma
MDA-MB-231 breast = tested on: MDA-MB-231 breast
SF-268 CNS = tested on: SF-268 CNS
SF-295 CNS = tested on: SF-295 CNS
SF-539 CNS = tested on: SF-539 CNS
UACC-257 melanoma = tested on: UACC-257 melanoma
M14 melanoma = tested on: M14 melanoma

SMILES | growth (NCI-H23 lung) | growth (NCI-H226 lung) | growth (NCI-H322M lung) | growth (HOP-62 NSCLC) | growth (NCI-H460 lung) | growth (HOP-92 NSCLC) | growth (NCI-H522 lung) | growth (A549/ATCC NSCLC) | growth (786-0 renal) | growth (COLO 205 colon) | growth (DU-145 prostate) | growth (K-562 leukemia) | growth (MALME-3M melanoma) | growth (MDA-MB-231 breast) | growth (SF-268 CNS) | growth (SF-295 CNS) | growth (SF-539 CNS) | growth (UACC-257 melanoma) | growth (M14 melanoma)
CC(=O)Nc1ccc(-c2cn(-c3cccc(C(=O)Nc4cccc(OC(F)(F)F)c4)c3)nn2)cn1 | 87% | 106% | 114% | 97.7% | 47.4% | 122% | 88.5% | 86.3% | 115% | 111% | 84.4% | 61.8% | 26.4% | 97.4% | 86.3% | 87.4% | 84.3% | 89.8% | 80.4%
O=C(CNc1nc(-c2ccccc2)cs1)Nc1cccc([N+](=O)[O-])c1 | -92.5% (active) | -42.5% (active) | -71.4% (active) | -76.2% (active) | 4.92% (active) | -49.2% (active) | -83.2% (active) | -72.7% (active) | -85.1% (active) | -64.1% (active) | -98.6% (active) | 8.88% (active) | -90.5% (active) | -88.7% (active) | -57.7% (active) | -94.2% (active) | -100% (active) | -71.5% (active) | -87.6% (active)
CC(C)Sc1nc(NC2CC2)c(C#N)c(-c2ccccc2)n1 | 75.5% | 22.4% | 77.4% | 33.9% | 75.1% | 58.4% | 60.9% | 48.6% | 28.5% | 90.5% | 86.2% | 90% | 104% | 58.9% | 61% | 54.9% | 42% | 103% | 117%
O=C1CCC(N2Cc3cc(NC(=O)COc4ccccc4)ccc3C2=O)C(=O)N1 (centres undefined) | 101% | 48.1% | 80.3% | 65.7% | 113% | -0.508% (active) | 91% | 85% | 71.8% | 74.6% | 111% | 93.6% | 19.2% | 25.1% | 87.3% | 71.5% | 78.4% | 110% | 56.3%
O=C(CSc1nnc(-c2c[nH]c3ccccc23)n1-c1ccccc1)c1ccccc1 | 44.9% | 4.48% (active) | 81.2% | 23.4% | 61.8% | 47% | 71.6% | 85.5% | 29.6% | 93.4% | 85.7% | 52.8% | 37.4% | 27% | 31.7% | 72% | 7.59% (active) | 103% | 73.6%
COc1cc(C2CC(c3ccc(C)cc3)=Nc3c(N)nc(N)nc3N2)ccc1Oc1nc(Nc2ccc(F)cc2)nc(N(C)C)n1 (centres undefined) | 73% | 61.4% | 86.6% | 93.9% | 37.7% | 9.32% (active) | 87.3% | 88.1% | 50.4% | 48.1% | 53.7% | 19.8% | 64.8% | 38.7% | 54.7% | 68.8% | 72.9% | 76.7% | 67.5%
COc1ccc(CN2[C@@H](C(=O)NCc3ccc(C(=O)NO)cc3)Cc3c([nH]c4ccccc34)[C@@H]2C)cc1 | 15.2% | 45.8% | 30.5% | 37.7% | 11.7% | 2.77% (active) | -5.15% (active) | 41.6% | 39.7% | -12.6% (active) | 18.6% | 12% | 0.926% (active) | 13% | 24.8% | 6.57% (active) | 17.2% | 32.1% | 23.3%
Cc1ccc(-c2cc(C(=O)N=Nc3c(O)[nH]c4ccc(Br)cc34)c3ccccc3n2)cc1 | 51.2% | 65.3% | 80.9% | 86.1% | 47.3% | 87.6% | 78.7% | 85.8% | 88.6% | 108% | 85.8% | 17.8% | 80.2% | 41.7% | 80.9% | 76.5% | 76% | 103% | 75.6%
Cn1cc(/C=N/Nc2ccnc3cc(Cl)ccc23)c2ccccc21 | -84.1% (active) | -67.5% (active) | -99.6% (active) | -63.8% (active) | -67.5% (active) | -68% (active) | -68.1% (active) | -39% (active) | -65.2% (active) | -59% (active) | -92.7% (active) | 2.82% (active) | -82.1% (active) | -90.4% (active) | -73.9% (active) | -93.9% (active) | -92% (active) | -71% (active) | -66.9% (active)
COc1ccc(-c2nc(Nc3ccccc3S(N)(=O)=O)c3ccccc3n2)cc1 | -0.0975% (active) | -43% (active) | 35.1% | 77.7% | -24.9% (active) | 4.23% (active) | 59.7% | -2.67% (active) | -16.5% (active) | 75.9% | 7.82% (active) | 34.1% | -7.51% (active) | -33.6% (active) | 22.5% | 61.3% | -4.27% (active) | 91.2% | 75.8%
O=C(CSc1nnc(-c2c[nH]c3ccccc23)n1-c1ccccc1)Nc1ccc(C(=O)/C=C/c2ccc(Br)cc2)cc1 | 81.3% | 72.5% | 92.1% | 89.4% | 104% | 89.4% | 76.3% | 89.6% | 94.8% | 108% | 96.4% | 69.1% | 98.5% | 87.8% | 67% | 74.8% | 80.5% | 109% | 102%
[2H]C([2H])([2H])Oc1ccc2ncc(C#Cc3cncc(C(=O)Nc4ccc(CN5CCN(C)CC5)c(C(F)(F)F)c4)c3)n2n1 | -80.5% (active) | -65.8% (active) | -98.9% (active) | -41% (active) | 2.44% (active) | -66.6% (active) | -40.4% (active) | -33% (active) | -28.6% (active) | -62.2% (active) | -98.8% (active) | 1.31% (active) | -81.1% (active) | -90.5% (active) | -42.8% (active) | -77% (active) | -90.2% (active) | -65.9% (active) | -61.9% (active)
CCOc1ccc(/C=N/NC(=O)Cn2nc(Cc3ccccc3)c3onc(C)c3c2=O)cc1 | 37.4% | -19.3% (active) | 50.5% | -39.3% (active) | 16.7% | -45.9% (active) | 11.4% | 11.6% | -51.9% (active) | 29.2% | 30.6% | 75% | -11.8% (active) | 9.5% (active) | -9.54% (active) | 10.8% | -47.2% (active) | 66.2% | 57.6%
CN1CCN(c2ccc(C(=O)/C=C/c3cc(C(F)(F)F)ccc3Cl)cc2)CC1 | -95.3% (active) | -93% (active) | -94.8% (active) | -27.4% (active) | -46.6% (active) | -58.9% (active) | -60.4% (active) | -78.1% (active) | -83.1% (active) | -97% (active) | -62.5% (active) | 2.76% (active) | -95.4% (active) | -95.1% (active) | 1.69% (active) | -89.3% (active) | -100% (active) | -79.7% (active) | -84.9% (active)
CC(=O)Oc1ccccc1C(=O)Oc1ccc(C(=O)/C=C/c2ccncc2)cc1 | 36.9% | 62.8% | 66.5% | 83.4% | 35.6% | 94.1% | 59.1% | 81% | 53.2% | 40.4% | 46.2% | 11.6% | 86.2% | 40.8% | 75% | 59.1% | -35.6% (active) | 94.9% | 47.6%
COc1ccc2[nH]cc(/C=N/Nc3cccc(Cl)n3)c2c1 | 64.2% | 48.4% | 71.2% | 59.3% | 47.3% | 27% | 27.1% | 69.8% | 25.4% | 57.5% | 64.4% | 19.9% | 76.3% | 3.25% (active) | 32.8% | 47.2% | 26.8% | 84.3% | 49.5%
